# This is part of a sample that, as a whole, favours compounds with a hit. Of some 79,000 tested, about 15% had one in any assay. A number with no mark means an inactive call. Activity calls are given as the source filed them. No stated cut-off is given here; in the data, active means growth inhibition above about 70%; inactive means the rest.
# Assays:
# [1] = NCI Yeast Anticancer Drug Screen. Data for the rad52 strain (AID 147);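 further: 0% = growth of vehicle-treated control cultures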; details: S. cerevisiae rad52 mutant growth inhibition, hits give high values
# How it was run: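 Growth of repair-deficient yeast cells was compared between compound-treated and vehicle-treated cultures to give percent inhibition.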
# [2] = NCI Yeast Anticancer Drug Screen. Data for the wt1 strain (AID 149);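 further: 0% = growth of vehicle-treated wt1 cultures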; details: S. cerevisiae wt1 strain (SPY 50644) growth inhibition, hits give high values
# How it was run: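 Using yeast strain wt1, compound-induced growth inhibition was determined against vehicle-treated cultures.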
# [3] = NCI Yeast Anticancer Drug Screen. Data for the rad50EPP+ strain (AID 151);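 further: 0% = growth of vehicle-treated control cultures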; details: S. cerevisiae rad50 mutant strain, hits give high values
# How it was run: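 Measured: growth inhibition of rad50EPP+ yeast. Reference: vehicle-treated controls. Screen uses strains with defined genetic alterations in DNA damage repair or cell cycle control.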
# [4] = NCI Yeast Anticancer Drug Screen. Data for the mgt1 strain (AID 153); details: S. cerevisiae mgt1 mutant growth inhibition, hits give high values
# How it was run: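 Compounds were applied to mgt1 mutant yeast, and growth was then compared against vehicle-treated control cultures to give percent inhibition.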
# [5] = NCI Yeast Anticancer Drug Screen. Data for the rad50 strain (AID 155);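 further: 0% = growth of vehicle-only cultures of the same strain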; details: S. cerevisiae rad50 strain growth inhibition, hits give high values
# How it was run: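 Relative growth inhibition (compound vs vehicle) was measured in yeast with a defined repair-gene alteration.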
# [6] = NCI Yeast Anticancer Drug Screen. Data for the mec2-1 strain (AID 157); details: S. cerevisiae mec2-1 strain, hits give high values
# How it was run: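 Compounds were applied to mec2-1 yeast cells. Their growth was then compared with that of vehicle-treated cultures to give growth inhibition.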
# [7] = NCI Yeast Anticancer Drug Screen. Data for the rad14 strain (AID 159);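 further: 0% = growth of vehicle-treated control cultures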; details: S. cerevisiae rad14 strain growth inhibition, hits give high values
# How it was run: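 Screen for anticancer potential: a yeast strain altered in DNA damage repair is grown with compound, and reduced growth is quantified against vehicle controls.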
# [8] = NCI Yeast Anticancer Drug Screen. Data for the sgs1 mgt1 strain (AID 161);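 further: 0% = growth of cultures given vehicle only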; details: S. cerevisiae sgs1 mgt1 strain, hits give high values
# How it was run: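 This yeast growth screen uses a strain with defined DNA-repair lesions; compound-treated growth is compared with vehicle-treated growth.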
# [9] = NCI Yeast Anticancer Drug Screen. Data for the CLN2oe strain (AID 163);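 further: 0% = growth of vehicle-only control cultures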; details: S. cerevisiae CLN2oe strain, hits give high values
# How it was run: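 Cells of an engineered yeast line with disturbed cell-cycle regulation are treated with compound. Inhibition of growth is then calculated relative to the vehicle-treated reference.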
# [10] = NCI Yeast Anticancer Drug Screen. Data for the cln2 rad14 strain (AID 165);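 further: 0% = growth equal to vehicle treated cultures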; details: S. cerevisiae cln2 rad14 strain, hits give high values
# How it was run: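 Strain: cln2 rad14 yeast, altered in cell cycle control and DNA damage repair. Read-out: growth inhibition vs vehicle.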
# [11] = NCI Yeast Anticancer Drug Screen. Data for the bub3 strain (AID 167); details: S. cerevisiae bub3 mutant strain, hits give high values
# How it was run: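 Screening used yeast with an engineered genetic alteration affecting cell cycle control. Compound-exposed cultures were compared with vehicle cultures, and reduced growth was taken as inhibition.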
# [12] = NCI Yeast Anticancer Drug Screen. Data for the mlh1 strain (AID 171);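 further: 0% = growth of vehicle-treated control cultures of the same strain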; details: S. cerevisiae mlh1 strain growth inhibition, hits give high values
# How it was run: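 Test agents were incubated with yeast bearing a defined DNA damage repair or cell cycle control alteration; values are growth inhibition normalised to vehicle-treated cultures.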
# [13] = NCI Yeast Anticancer Drug Screen. Data for the sgs1 strain (AID 173);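 further: 0% = growth of vehicle-only control cultures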; details: S. cerevisiae sgs1 mutant, hits give high values
# How it was run: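 Strain with an altered DNA repair or cell cycle pathway exposed to compound. Growth then measured. Value = inhibition versus vehicle control.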
# [14] = NCI Yeast Anticancer Drug Screen. Data for the mlh1 rad18 strain (AID 175); details: S. cerevisiae mlh1 rad18 strain growth inhibition, hits give high values
# How it was run: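 A repair-deficient yeast strain is exposed to test compound, and growth is scored relative to vehicle-treated controls.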
# [15] = NCI Yeast Anticancer Drug Screen. Data for the rad18 strain (AID 177); details: S. cerevisiae rad18 mutant growth inhibition, hits give high values
# How it was run: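 DNA-repair-defective yeast; compound treatment; growth inhibition scored against vehicle.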
# [16] = at 5.0 µM (retest, dose inferred, filed as 0.5)
# [17] = at 50.0 µM (retest, dose inferred, filed as 5.0)
smiles,measurement,setting,value
NNc1ccccc1-c1nc2ccccc2[nH]1,growth inhibition,[1]; at 1.2 µM,1%
same,growth inhibition,[1]; at 3.7 µM,7%
same,growth inhibition,[1]; at 11.0 µM,9%
same,growth inhibition,[1]; at 33.0 µM,17%
same,growth inhibition,[1]; at 100.0 µM,60%
same,growth inhibition,[2]; at 1.2 µM,-4%
same,growth inhibition,[2]; at 3.7 µM,-3%
same,growth inhibition,[2]; at 11.0 µM,-5%
same,growth inhibition,[2]; at 33.0 µM,-4%
same,growth inhibition,[2]; at 100.0 µM,25%
same,growth inhibition,[3]; at 1.2 µM,2%
same,growth inhibition,[3]; at 3.7 µM,6%
same,growth inhibition,[3]; at 11.0 µM,12%
same,growth inhibition,[3]; at 33.0 µM,24%
same,growth inhibition,[3]; at 100.0 µM,59%
same,growth inhibition,[4]; at 1.2 µM,-3%
same,growth inhibition,[4]; at 3.7 µM,-2%
same,growth inhibition,[4]; at 11.0 µM,0%
same,growth inhibition,[4]; at 33.0 µM,-1%
same,growth inhibition,[4]; at 100.0 µM,48%
same,growth inhibition,[5]; at 1.2 µM,-1%
same,growth inhibition,[5]; at 3.7 µM,5%
same,growth inhibition,[5]; [16],-144%
same,growth inhibition,[5]; at 11.0 µM,6%
same,growth inhibition,[5]; at 33.0 µM,26%
same,growth inhibition,[5]; [17],53%
same,growth inhibition,[5]; at 50.0 µM,75.9% (active)
same,growth inhibition,[5]; at 100.0 µM,60%
same,growth inhibition,[6]; at 1.2 µM,3%
same,growth inhibition,[6]; at 3.7 µM,3%
same,growth inhibition,[6]; [16],-50%
same,growth inhibition,[6]; at 11.0 µM,2%
same,growth inhibition,[6]; at 33.0 µM,1%
same,growth inhibition,[6]; [17],-40%
same,growth inhibition,[6]; at 50.0 µM,48.4%
same,growth inhibition,[6]; at 100.0 µM,20%
same,growth inhibition,[7]; at 1.2 µM,-2%
same,growth inhibition,[7]; at 3.7 µM,-5%
same,growth inhibition,[7]; at 11.0 µM,-1%
same,growth inhibition,[7]; at 33.0 µM,0%
same,growth inhibition,[7]; at 100.0 µM,49%
same,growth inhibition,[8]; [16],-61%
same,growth inhibition,[8]; [17],27%
same,growth inhibition,[8]; at 50.0 µM,11.7%
same,growth inhibition,[9]; at 1.2 µM,-2%
same,growth inhibition,[9]; at 3.7 µM,-1%
same,growth inhibition,[9]; at 11.0 µM,-3%
same,growth inhibition,[9]; at 33.0 µM,-9%
same,growth inhibition,[9]; at 100.0 µM,35%
same,growth inhibition,[10]; [16],-63%
same,growth inhibition,[10]; [17],-73%
same,growth inhibition,[10]; at 50.0 µM,32.1%
same,growth inhibition,[11]; at 1.2 µM,-6%
same,growth inhibition,[11]; at 3.7 µM,-4%
same,growth inhibition,[11]; [16],-65%
same,growth inhibition,[11]; at 11.0 µM,-3%
same,growth inhibition,[11]; at 33.0 µM,-3%
same,growth inhibition,[11]; [17],-30%
same,growth inhibition,[11]; at 50.0 µM,76.9% (active)
same,growth inhibition,[11]; at 100.0 µM,30%
same,growth inhibition,[12]; at 1.2 µM,6%
same,growth inhibition,[12]; at 3.7 µM,-3%
same,growth inhibition,[12]; at 11.0 µM,-3%
same,growth inhibition,[12]; at 33.0 µM,-3%
same,growth inhibition,[12]; at 100.0 µM,47%
same,growth inhibition,[13]; at 1.2 µM,0%
same,growth inhibition,[13]; at 3.7 µM,1%
same,growth inhibition,[13]; at 11.0 µM,0%
same,growth inhibition,[13]; at 33.0 µM,-1%
same,growth inhibition,[13]; at 100.0 µM,47%
same,growth inhibition,[14]; [16],-114%
same,growth inhibition,[14]; [17],-3%
same,growth inhibition,[14]; at 50.0 µM,91% (active)
same,growth inhibition,[15]; at 1.2 µM,0%
same,growth inhibition,[15]; at 3.7 µM,-2%
same,growth inhibition,[15]; at 11.0 µM,0%
same,growth inhibition,[15]; at 33.0 µM,0%
same,growth inhibition,[15]; at 100.0 µM,48%
O=C(O)c1ccccc1C(=O)OC1CCc2ccccc2C1 (stereo unspecified),growth inhibition,[1]; at 1.2 µM,-3%
same,growth inhibition,[1]; at 3.7 µM,-2%
same,growth inhibition,[1]; at 11.0 µM,0%
same,growth inhibition,[1]; at 33.0 µM,18%
same,growth inhibition,[1]; at 100.0 µM,46%
same,growth inhibition,[2]; at 1.2 µM,-5%
same,growth inhibition,[2]; at 3.7 µM,-7%
same,growth inhibition,[2]; at 11.0 µM,-80%
same,growth inhibition,[2]; at 33.0 µM,-1%
same,growth inhibition,[2]; at 100.0 µM,27%
same,growth inhibition,[3]; at 1.2 µM,0%
same,growth inhibition,[3]; at 3.7 µM,-4%
same,growth inhibition,[3]; at 11.0 µM,-1%
same,growth inhibition,[3]; at 33.0 µM,-8%
same,growth inhibition,[3]; at 100.0 µM,-12%
same,growth inhibition,[4]; at 1.2 µM,-4%
same,growth inhibition,[4]; at 3.7 µM,-6%
same,growth inhibition,[4]; at 11.0 µM,-10%
same,growth inhibition,[4]; at 33.0 µM,-1%
same,growth inhibition,[4]; at 100.0 µM,5%
same,growth inhibition,[5]; at 1.2 µM,-1%
same,growth inhibition,[5]; at 3.7 µM,0%
same,growth inhibition,[5]; [16],-12%
same,growth inhibition,[5]; at 11.0 µM,1%
same,growth inhibition,[5]; at 33.0 µM,14%
same,growth inhibition,[5]; [17],17%
same,growth inhibition,[5]; at 50.0 µM,26.4%
same,growth inhibition,[5]; at 100.0 µM,39%
same,growth inhibition,[6]; at 1.2 µM,-6%
same,growth inhibition,[6]; at 3.7 µM,-9%
same,growth inhibition,[6]; [16],-20%
same,growth inhibition,[6]; at 11.0 µM,-11%
same,growth inhibition,[6]; at 33.0 µM,13%
same,growth inhibition,[6]; [17],26%
same,growth inhibition,[6]; at 50.0 µM,50.1%
same,growth inhibition,[6]; at 100.0 µM,36%
same,growth inhibition,[7]; at 1.2 µM,-5%
same,growth inhibition,[7]; at 3.7 µM,-7%
same,growth inhibition,[7]; at 11.0 µM,-7%
same,growth inhibition,[7]; at 33.0 µM,11%
same,growth inhibition,[7]; at 100.0 µM,52%
same,growth inhibition,[8]; [16],1%
same,growth inhibition,[8]; [17],45%
same,growth inhibition,[8]; at 50.0 µM,50.4%
same,growth inhibition,[9]; at 1.2 µM,-10%
same,growth inhibition,[9]; at 3.7 µM,-14%
same,growth inhibition,[9]; at 11.0 µM,-11%
same,growth inhibition,[9]; at 33.0 µM,39%
same,growth inhibition,[9]; at 100.0 µM,62%
same,growth inhibition,[10]; [16],-74%
same,growth inhibition,[10]; [17],-12%
same,growth inhibition,[10]; at 50.0 µM,58%
same,growth inhibition,[11]; at 1.2 µM,-9%
same,growth inhibition,[11]; at 3.7 µM,-10%
same,growth inhibition,[11]; [16],-1%
same,growth inhibition,[11]; at 11.0 µM,-9%
same,growth inhibition,[11]; at 33.0 µM,17%
same,growth inhibition,[11]; [17],33%
same,growth inhibition,[11]; at 50.0 µM,55.8%
same,growth inhibition,[11]; at 100.0 µM,53%
same,growth inhibition,[12]; at 1.2 µM,-5%
same,growth inhibition,[12]; at 3.7 µM,-9%
same,growth inhibition,[12]; at 11.0 µM,-6%
same,growth inhibition,[12]; at 33.0 µM,14%
same,growth inhibition,[12]; at 100.0 µM,42%
same,growth inhibition,[14]; [16],-4%
same,growth inhibition,[14]; [17],33%
same,growth inhibition,[14]; at 50.0 µM,22.7%
same,growth inhibition,[15]; at 1.2 µM,-2%
same,growth inhibition,[15]; at 3.7 µM,-1%
same,growth inhibition,[15]; at 11.0 µM,-1%
same,growth inhibition,[15]; at 33.0 µM,6%
same,growth inhibition,[15]; at 100.0 µM,31%
CC1(C)CC(=O)C(C(=O)Nc2cccs2)=C(O)C1,growth inhibition,[1]; at 1.2 µM,-8%
same,growth inhibition,[1]; at 3.7 µM,7%
same,growth inhibition,[1]; at 11.0 µM,17%
same,growth inhibition,[1]; at 33.0 µM,64%
same,growth inhibition,[1]; at 100.0 µM,99% (active)
same,growth inhibition,[2]; at 1.2 µM,21%
same,growth inhibition,[2]; at 3.7 µM,28%
same,growth inhibition,[2]; at 11.0 µM,23%
same,growth inhibition,[2]; at 33.0 µM,50%
same,growth inhibition,[2]; at 100.0 µM,99% (active)
same,growth inhibition,[3]; at 1.2 µM,-56%
same,growth inhibition,[3]; at 3.7 µM,-63%
same,growth inhibition,[3]; at 11.0 µM,-53%
same,growth inhibition,[3]; at 33.0 µM,18%
same,growth inhibition,[3]; at 100.0 µM,98% (active)
same,growth inhibition,[4]; at 1.2 µM,10%
same,growth inhibition,[4]; at 3.7 µM,18%
same,growth inhibition,[4]; at 11.0 µM,35%
same,growth inhibition,[4]; at 33.0 µM,92% (active)
same,growth inhibition,[4]; at 100.0 µM,98% (active)
same,growth inhibition,[5]; at 1.2 µM,14%
same,growth inhibition,[5]; at 3.7 µM,16%
same,growth inhibition,[5]; [16],26%
same,growth inhibition,[5]; at 11.0 µM,18%
same,growth inhibition,[5]; at 33.0 µM,70% (active)
same,growth inhibition,[5]; [17],42%
same,growth inhibition,[5]; at 50.0 µM,88.8% (active)
same,growth inhibition,[5]; at 100.0 µM,98% (active)
same,growth inhibition,[6]; at 1.2 µM,3%
same,growth inhibition,[6]; at 3.7 µM,-18%

# — PubChem BioAssay (NCI)
